Measurements reported in PubChem BioAssay (NCI).
Compounds without any hit were thinned out: in the full panel of roughly 83,000, 20% have a hit.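 Compound tested at a single concentration for 48 hours in 96-well plates; a percent growth value below 10 was scored as active.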 Active and inactive are the calls of the source.

Test system: UACC-257 melanoma
Assay: NCI-60 one-dose screen, 48 h (100 = growth as untreated, 0 = no growth, -100 = all killed)
Conditions: 10 µM unless noted

| SMILES | growth |
| --- | --- |
| COC(=O)C1=Nc2ccc(F)cc2/C1=C\c1sc(Nc2ccc(O)cc2)nc1O | 72.2% (inactive) |
| COc1ccc(OC)c(Nc2nnc(-c3ccc(Cl)cc3)o2)c1 | 104% (inactive) |
| O=C(OC[C@@H]1CO1)c1cccc2c(=O)c3ccccc3[nH]c12 | -30.8% (active) |
| CNC(=O)c1c(NC(=O)c2ccc(C(C)(C)C)cc2)sc2c(CN(C)C)c(O)ccc12 | -56.4% (active) |
| C=C1C(=O)O[C@H]2[C@H]1CC/C(COC(=O)c1cc3cc(F)ccc3[nH]1)=C\CC[C@@]1(C)O[C@@H]21 | -79.5% (active) |
| COc1ccc2[nH]cc(-c3nc(-c4cn(C)c5ccncc45)cs3)c2c1 | 92.7% (inactive) |
| Brc1ccc(-c2cnc3nonc3n2)cc1 | 66.9% (inactive) |
| CC(C)CN1CC(C(=O)Nc2ccc3c(c2)-c2ccccc2C3)CC1=O (stereo not given) | 39.9% [50 µM] (inactive) |
| COc1cc2ncnc(Nc3ccc(F)c(Cl)c3)c2cc1OCC(=O)N1CCN(c2ccc(F)cc2)CC1 | 114% (inactive) |
| COc1ccc(-c2cn(-c3ccc(Cl)cc3)c(SCC(=O)c3ccc([N+](=O)[O-])cc3)n2)cc1 | 99.6% (inactive) |
| CCN(CC)S(=O)(=O)c1ccc(S(=O)(=O)N2CCC[C@@H](C(=O)N3CCN(C(=O)OC(C)(C)C)CC3)C2)cc1 | 49.9% (inactive) |
| O=C(c1ccc(Cl)cc1Cl)N1c2ccccc2Sc2ccccc21 | 64.3% (inactive) |
| COc1ccc(C2C3=C(COC3=O)N(CCO)c3cc4c(cc32)OCCO4)cc1OC (stereo not given) | 44.1% (inactive) |
| N#C/C(=C\c1ccc(-c2ccc(Cl)cc2)o1)c1ccc(Cl)cc1 | 100% (inactive) |
| COc1ccc(C2CC(c3ccc(Nc4nc(Nc5ccc(F)cc5)nc(Nc5ccc(F)cc5)n4)cc3)=NN2C(C)=O)cc1 (stereo not given) | 111% (inactive) |
| CCN(CC)CCOc1nc2c3ccc(Cl)cc3nn2c2ccccc12 | 16.1% (inactive) |
| COc1cc2c(cc1O)[C@@]1(C)[C@H](c3ccccc3Br)OC(=O)N1CC2 | 83.5% (inactive) |
| CC(C)(C)c1cc(C=Nc2cccc(C(F)(F)F)c2)c(O)c(C(C)(C)C)c1 | 78.7% (inactive) |
| CCCCCCNc1nc(NCCCCCC)c2[nH]c(NCCCCCC)nc2n1 | 104% (inactive) |
| COc1ccc(C2C(C#N)=C(N)Oc3c2sc2c(Br)cccc32)cc1 (stereo not given) | 65.5% (inactive) |

| SMILES | growth |
| --- | --- |
| CC(/C=C1\SC(=S)N(CC(=O)NC(Cc2c[nH]c3ccccc23)C(=O)O)C1=O)=C\c1ccccc1 (stereo not given) | 100% (inactive) |
| CCOC(=O)c1c(NC(=O)c2ccc(OC)cc2)sc2c(CN(C)C)c(O)ccc12 | -58% (active) |
| O=C(CCCCl)NNc1nccc(Nc2ccc(S(=O)(=O)Nc3ccncc3)cc2)n1 | 96.3% (inactive) |
| Nc1ncnc2c1c(-c1ccc(Oc3ccccc3)cc1)nn2CC1SSCC1O (stereo not given) | 46.6% (inactive) |
| COc1ccc(NC(=O)c2sc3nc(C)c(C(O)c4ccccc4)cc3c2N)cc1 (stereo not given) | 64.4% (inactive) |
| COc1cccc(C(=O)OCC(O)C(=O)NC23CC4CC(CC(C4)C2)C3)c1 (stereo not given) | 89% (inactive) |
| O=C(CBr)CN1C(=O)c2ccccc2C1=O | 101% (inactive) |
| O=C(NCc1ccccc1O)c1cccc2ccccc12 | 75.5% (inactive) |
| CCn1cc(C(=O)NN=C2CCCCCC2)c(=O)c2ccc(C)nc21 | 87.8% (inactive) |
| Nc1c(C(=O)Nc2ccccn2)sc2nc3c(cc12)C(O)CCC3 (stereo not given) | 53.2% (inactive) |
| COc1ccc(NC(=O)c2ccc(C(=O)Nc3ccc(OC)cc3OC)cc2)c(OC)c1 | 90.6% (inactive) |
| O=C(Nc1ncc(Cc2ccccc2Cl)s1)c1cccs1 | 92.6% (inactive) |
| COc1ccc2nc3ccccc3c(NCc3ccccc3)c2c1 | 27.1% (inactive) |
| Fc1ccc(COc2ccc(Nc3ncnc4sc5c(c34)CCCC5)cc2)cc1 | 106% (inactive) |
| COc1ccc(C2=Nc3c/c(=C\c4c(O)[nH]c5cc(Cl)ccc45)ccc3=N2)cc1 | 74.5% (inactive) |
| N#Cc1c(N2CCOCC2)nc(=S)[nH]c1-c1ccccc1 | 91.8% (inactive) |
| O=C1CCC(C(=O)NN(c2ccccc2)c2ccccc2)N1 (stereo not given) | 102% (inactive) |
| C/C(C=O)=C\c1ccc2c(c1)OCO2 | 109% (inactive) |
| COc1cc2c(/C=C3\C(=O)Nc4ccccc43)c(C(=O)O)[nH]c2cc1C | 106% (inactive) |
| C/C(=N\Nc1nc(C)cs1)c1cc2ccccc2o1 | 102% (inactive) |
